# Cruzain inh noDet = qHTS Assay for Promiscuous and Specific Inhibitors of Cruzain (without detergent); purified cruzain, Z-FR-AMC fluorescence, no detergent; 200,000 compounds, 2.3% hits; AID 1476, 2009; Potency, µM, actives largely listed as inhibitors; further: nearly all actives have a fitted effect of over 40% in size
# Target sequence (P25779 123-467 limits assumed): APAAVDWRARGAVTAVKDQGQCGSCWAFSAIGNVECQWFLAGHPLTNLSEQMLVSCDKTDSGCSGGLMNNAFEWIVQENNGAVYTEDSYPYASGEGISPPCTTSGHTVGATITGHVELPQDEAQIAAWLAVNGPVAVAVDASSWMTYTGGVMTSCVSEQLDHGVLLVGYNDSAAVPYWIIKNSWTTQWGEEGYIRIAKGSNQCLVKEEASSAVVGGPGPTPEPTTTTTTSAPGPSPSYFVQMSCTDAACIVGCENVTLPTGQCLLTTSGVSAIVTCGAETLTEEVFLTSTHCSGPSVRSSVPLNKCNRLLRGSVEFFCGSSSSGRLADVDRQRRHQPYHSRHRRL
#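 Detergent-free condition (0.00005% Triton X-100) in acetate buffer pH 5.5 with DTT. 1.5 nM enzyme and compound were pre-mixed 15 min, then 2 uM Z-FR-AMC substrate added; reaction progress from fluorescence change between first and third reads (60 s).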
# Cruzain inh Det = qHTS Assay for Promiscuous and Specific Inhibitors of Cruzain (with detergent). Cruzipain (Trypanosoma cruzi), P25779. purified cruzain, Z-FR-AMC fluorescence, 0.01% Triton. Potency, µM, actives largely listed as inhibitors. 200,000 compounds, 0.43% hits. AID 1478, 2009; further: nearly all actives have a fitted effect of over 40% in size
#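 Read-out: AMC fluorescence (360 nm excitation, 450 nm emission), four reads over 2 min, first-to-third difference used. Conditions: cruzain 1.5 nM, Z-FR-AMC 2 uM, pH 5.5 acetate, 5 mM DTT, 0.01% Triton X-100.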
# Numbers stand for hits; . = inactive; ? = inconclusive. The list is not random: actives were taken first. Their share in the collection is about 2.4%. The call rests on the fitted dose curve; in most records, active means well fitted curve in the direction sought with a large enough effect; inconclusive means small, poorly fitted or top-dose-only effect, or another doubt; inactive means no such curve, though single readings can be large; an effect the other way counts as inactive or inconclusive.
SMILES,Cruzain inh noDet,Cruzain inh Det
COc1ccc(/C=C/c2nc(C#N)c(NCCc3ccc(OC)c(OC)c3)o2)cc1OC,.,.
Cc1cc(NC(=O)CSc2nc3ccccc3s2)no1,31.6µM,.
Nc1ncnc2c1ncn2[C@H]1O[C@@H](C(=O)O)[C@@H](O)[C@H]1O,.,.
Cc1nn(C(=O)c2cccs2)c(C)c1CN1C(=O)c2ccccc2C1=O,20µM,.
COc1cccc(NS(=O)(=O)c2ccc3[nH]cc(C(=O)NC4CC4)c(=O)c3c2)c1,.,.
CCc1ccc(NS(=O)(=O)c2ccc3[nH]cc(C(=O)NCCCOC(C)C)c(=O)c3c2)cc1,20µM,.
CC1CCc2c(C(=O)OCC(=O)Nc3cccc(S(=O)(=O)N4CCCCCC4)c3)csc2C1 (stereo not given),?,.
COc1ccc(/C=N/N2C(=O)c3ccccc3C2=O)cc1,.,.
COc1ccc(CCNc2oc(/C=C/c3ccc(OC)c(OC)c3)nc2C#N)cc1,15.8µM,.
COc1ccccc1-c1nnc(Nc2nc3c(OC)cccc3s2)o1,32µM,?
CCOC(=O)C1CCN(c2ncnc3c2oc2ccccc23)CC1,.,.
COc1cccc(C(=O)CC2(O)C(=O)Nc3ccc(Cl)cc32)c1 (stereo not given),.,.
COc1ccc(CN(C(=O)CSc2nnc(-c3ccccc3C)o2)c2ccc(F)cc2)cc1,.,.
N=C(N)C(N=Nc1ccccc1)C(=N)N (stereo not given),.,.
Cc1c(N=Cc2cccs2)c(=O)n(-c2ccccc2)n1C,.,.
c1ccc(Nc2nc(N3CCOCC3)nc(N3CCOCC3)n2)cc1,.,.
CCCOc1ccc(/C=N/Nc2cccc([N+](=O)[O-])c2)c(O)c1,?,.
COc1ccc(-c2cc(C3CC3)nc3sc(C#N)c(N)c23)cc1,.,.
O=C(CN1CCN(c2ccccc2)CC1)Nc1ccc2c(c1)CCC2,.,.
CCCCOC(=O)Nc1nnc(-c2ccccc2OC)s1,16µM,.
Cc1ccc(NC(=O)COC(=O)/C=C/c2cccs2)cc1,.,.
O=C(Cn1cnc2ccccc2c1=O)Nc1ccc2c(c1)CCC2,.,.
COC(=O)[C@H](COC(C)(C)C)NC(=O)O[C@@H]1Cc2cc(OC)ccc2O[C@H]1c1cccc(OC)c1,.,.
COc1ccccc1-c1nnc(NC(C)=O)s1,.,.
CN1CCN(C(=O)CSc2nc(-c3ccncc3)ccc2C#N)CC1,.,.
SMILES,Cruzain inh noDet,Cruzain inh Det
CCc1ccc2oc(-c3ccc(C)c(NC(=O)c4ccc(C#N)cc4F)c3)nc2c1,.,.
Cc1ccc2c(c1)N(C(=O)C1CCN(S(=O)(=O)c3c(C)noc3/C=C/c3ccccc3F)CC1)CCO2,13µM,.
COc1ccc(-c2noc(N3CCC(C(=O)N(C)c4cc(Cl)ccc4OC)CC3)n2)cc1,.,.
CCOc1ccc(CNC(=O)CCCn2nc(C)c3sc4ccccc4c3c2=O)cc1,20µM,.
Cn1nc(-c2ccccc2)c(COC(=O)c2cccc(Cl)c2)c1S(=O)(=O)c1ccccc1,25.1µM,.
CC(=O)[C@H](CC(C)C)NC(=O)[C@@H](CC(C)C)NC(=O)[C@H](CC(C)C)NC(=O)OCc1ccccc1,0.0126µM,0.0035µM
CC(C)(C)c1ccc(C(=O)NCC(=O)OCC(=O)c2ccc3c(c2)-c2ccccc2C3)cc1,25.1µM,.
C/C(=N\NC(=S)NCCc1ccccc1)c1ccc(C)cc1,.,.
CC(C)c1ccc(-c2c(C#N)c(N)nc(SCC(=O)N3CCCCC3)c2C#N)cc1,25.1µM,.
CCOc1ccccc1NC(=O)c1cc(S(=O)(=O)N2CCOCC2)cn1C,.,.
CCOC(=O)c1c(-c2ccccc2Cl)csc1NC(=O)c1cc(S(=O)(=O)N2CCOCC2)ccc1C,25µM,.
CCOC(=O)c1ccc(N2C(=O)c3n[nH]c(-c4cccs4)c3C2c2ccc(Cl)cc2Cl)cc1 (stereo not given),20µM,.
COC(=O)c1cc(NC2(c3ccccc3)C(=O)c3ccccc3C2=O)cc(C(=O)OC)c1,.,.
CCOC(=O)c1sc2ccccc2c1S(=O)(=O)N1CCN(c2ccccc2)CC1,31.6µM,.
COc1ccc(/C=C(\C#N)C(=O)OCC(=O)NCc2ccccc2)cc1,31.6µM,.
COc1cccc(CSc2nc(-c3ccccc3OC)nc3c2Cc2c(CO)cnc(C)c2O3)c1,?,.
COc1ccc(OC)c(NC(=O)Cn2cnc3sc(C)c(S(=O)(=O)N4CCN(c5ccccc5OC)CC4)c3c2=O)c1,.,.
CCNc1ccc(C(=O)OCC(=O)c2cc(C)n(Cc3ccc4c(c3)OCO4)c2C)cc1[N+](=O)[O-],15.8µM,.
Cc1ccc(/C=C/c2onc(C)c2S(=O)(=O)N2CCC(C(=O)N3CCOc4ccccc43)CC2)cc1,.,.
O=C(O)CC12C[C@H]3C[C@@H](CC(O)(C3)C1)C2,.,.
Cc1ccc(C)c(Cn2c3ccccc3c3cnn(CC(=O)NC4CCC(C)CC4)c(=O)c32)c1 (stereo not given),.,.
COc1ccc(-c2nn(-c3ccccc3)cc2/C=C2/SC(=S)N(Cc3ccco3)C2=O)c(C)c1,3.16µM,.
CCCSc1nc2c([nH]c3ccccc32)c(=O)n1C,.,.
CC1=CC(C)(C)NC(=S)N1c1ccc(C)cc1,.,.
CCN(CC)C(=O)C(C)N(C#N)c1nc(SC)nc(N(C)C)n1 (stereo not given),.,.
SMILES,Cruzain inh noDet,Cruzain inh Det
CC(C)Cn1cc(NC(=O)NCc2cccc(Cl)c2)c2ccccc2c1=O,.,.
O=C(Cn1cnc2cc([N+](=O)[O-])ccc2c1=O)Nc1ccc2c(c1)CCC2,16µM,.
CC(C)Oc1cccc(C(=O)Nc2ccc3oc(-c4ccccc4)nc3c2)c1,.,.
CSc1ccc(C2CC(=O)Oc3c2c(=O)n(C)c2ccccc32)cc1 (stereo not given),.,.
CCC1CN(C(=O)C2CCN(S(=O)(=O)c3c(C)noc3/C=C/c3ccccc3F)CC2)c2cc(C)ccc2O1 (stereo not given),?,.
CCC(C(=O)O)C1CCC(C)C(C(C)C(O)C(C)C(=O)C(CC)C2OC3(C=CC(O)[C@@]4(CC[C@](C)(C5CC[C@@](O)(CC)C(C)O5)O4)O3)C(C)CC2C)O1 (stereo not given in full),?,.
CCOC(=O)C(C)(C)[C@H](O)C(C)C,.,.
CCOC(=O)c1c(-c2ccccc2)csc1NC(=O)c1cc(=O)c2ccc(C)cc2o1,.,.
O=C(Nc1ccc(Cl)cc1)Nc1nnc(SCc2ccc(Cl)cc2)s1,7.94µM,.
O=S(=O)(O)c1cc(O)c2c(N=Cc3ccccc3O)cc(S(=O)(=O)O)cc2c1,.,.
O=C(O)CCNc1ncnc2nc[nH]c12,.,.
O=C(O)C[C@H](Cc1ccccc1Cl)C(=O)O,.,.
Cc1ccc(-n2c(=O)c3oc4ccccc4c3n(Cc3ccccc3F)c2=O)cc1C,.,.
CCc1ccc(Oc2c(C(F)(F)F)oc3c(CN4CCC(C)CC4)c(O)ccc3c2=O)cc1,.,.
O=S(=O)(c1ccc(-c2nc3ccccc3s2)cc1)N1CCCC1,25.1µM,.
CCc1ccc(/C=C(\Cl)c2nc3cc(Cl)ccc3c(=O)[nH]2)cc1,10µM,.
CCCN1CCN(CCCNC(=O)c2cc3c(s2)-c2c(C)cccc2OC3)CC1,?,17.8µM
